Sm TGR inh: qHTS Assay for the Inhibitors of Schistosoma Mansoni Peroxiredoxins. purified TGR, DTNB reduction, TNB absorbance 405 nm. 3% of 360,000 active. Potency, µM (top dose mostly 114 µM), without a hit: top-dose activity change, negative = inhibition, hits mostly inhibitors. AID 485364, 2010. Schistosoma mansoni thioredoxin glutathione reductase (TGR), Q962Y6; note: nearly all actives have a fitted effect of over 60% in size
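First, TGR (20 nM dispensed) and NADPH were mixed with compound. Second, a 15 min room-temperature incubation followed. Third, further NADPH and then DTNB were added to start the reaction. Finally, TNB absorbance was monitored kinetically.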
MARV entry inh: qHTS for inhibitors of binding or entry into cells for Marburg Virus. 1.8% of 300,000 active. Potency, µM (doses to about 37.8 µM), without a hit: at the top dose activity change, negative = inhibition, most hits filed as inhibitors. Marburg virus pseudotyped entry inhibition, cell reporter. AID 540276, 2011; calls by dose curve; tested in HEK293 cells
Lassa entry inh: qHTS for Inhibitors of binding or entry into cells for Lassa Virus | Lassa virus pseudotype entry inhibition, cell reporter | 1.2% of 300,000 active | Potency, µM (highest dose often 37.9 µM), without a hit: at the highest dose activity change, negative = inhibition, most hits filed as inhibitors; calls by dose curve; tested in HEK293 cells; note: nearly all actives have a fitted effect of over 50% in size
FMDV inh: High Throughput Screening for Foot and Mouth Disease Virus Antivirals; FMDV antiviral cell-based qHTS; Potency, µM (doses to about 57.9 µM), for inactives: top-dose activity change, negative = inhibition, most hits filed as inhibitors; 1.2% of 410,000 active; AID 1159524, 2015; calls by dose curve; tested in HEK293T cells; note: read-out not given here; nearly all actives have a fitted effect of over 45% in size
RE007 growth inh: qHTS Assay for Inhibitors of the HIV-1 protein Vpr | 0.21% of 360,000 active | Potency, µM (titrated, usually from 92.2 µM), inactives show top-dose activity change, negative = less growth, most hits filed as inhibitors | S. pombe RE007 Vpr strain, BacTiter-Glo ATP luminescence, 24 h; active = well fitted falling curve with a large enough effect; inconclusive = small, poorly fitted or top-dose-only effect; inactive = no such curve, though single readings can be large or run the other way; note: nearly all actives have a fitted effect of over 50% in size
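Fission yeast strain RE007, carrying one chromosomally integrated HIV-1 vpr copy, was seeded at OD 0.01 in PMG+AL medium with 23 nL pinned compound. After 24 h at 30 °C and 99% humidity, viability was read by BacTiter-Glo luminescence.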
HCV inhibitor: qHTS Assay for Inhibitors of Hepatitis C Virus (HCV); Huh7.5.1 HCVcc-Cre infection, luciferase reporter, 44 h; Potency, µM (series often up to 41.8 µM), without a hit: at the highest dose activity change, negative = inhibition, hits mostly inhibitors; 3.4% of 340,000 active; AID 651820, 2012
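Whole-lifecycle infectious HCVcc-Cre system; cells 1,000/well, compound then virus (~0.5 moi) added 4 h after plating, 44 h culture. Luciferase read 15 sec following 15 min substrate incubation, room temp.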
Starred values were filed as active, the others as inactive; ? = inconclusive; nt = not tested or not shown; [ ] = another dose, or the depositor's remark. In the library only some 7.2% were active in any assay of this set; here they are far more common. Unless noted, calls come from the whole dose curve; as a rule, active = well fitted curve in the direction sought with a large enough effect; inconclusive = small, poorly fitted or top-dose-only effect, or another doubt; inactive = no such curve, though single readings can be large; an effect the other way counts as inactive or inconclusive. % is set by controls: 0 for no effect and ±100 for the full control effect; potency is the fitted concentration of half-maximal effect.

SMILES	Sm TGR inh	MARV entry inh	Lassa entry inh	FMDV inh	RE007 growth inh	HCV inhibitor
CC1=C(C)C(=O)C(CCCCC#CCCCC#CCO)=C(C)C1=O	8.91µM*	?	20.6µM*	22.4µM*	-6.8%	0.6%[8.37 µM]
CNc1sc(C(=O)c2ccccc2F)c(N)c1-c1nc2ccccc2s1	25.1µM*	-27.4%	-0.6%	10.6%	-16.0%[3.69 µM]	12.6µM*
Cc1ccc2nc(SCC(=O)NCc3ccco3)c(C)cc2c1	39.8µM*	?	29.3%[46.1 µM]	-14.2%	5.1%	-16.3%
O=c1[nH][nH]c2c1[C@H](c1ccc(F)cc1)O[C@H](CCc1ccccc1)C2	nt	nt	nt	-13.2%	5.2%	nt
Cc1cc(N2C(=O)C(=O)/C(=C(/O)c3ccccc3)C2c2cccs2)no1 (configuration not stated)	39.8µM*	20.6%	16.3%	-1.0%	-19.3%	5.5%
CCOC(=O)c1c(C)oc2c1c(C=NCCO)c(O)c1ccccc12	39.8µM*	?	?	?	14.0%	-8.1%
O=S(=O)(c1ccccc1F)N(Cc1ccco1)Cc1nnc(-c2ccccc2Br)o1	15.8µM*	-18.9%	?	-23.0%	15.0%	?
CC1=CC(C)(C)N2C(=O)C3(NCCc4c3[nH]c3ccccc43)c3cc(C)cc1c32 (configuration not stated)	0.6%	nt	nt	-21.2%	-1.2%	7.94µM*
CCN(Cc1ccncc1)Cc1c(O)ccc2ccccc12	0.708µM*	-6.1%[46.1 µM]	8.5%	-1.5%	-3.9%	-3.9%
Nc1nc(Cl)cc(-c2ccccc2)n1	6.6%	?	-2.6%	-2.7%	10.6%	10.4%
CCN(C(=O)Cn1c(C(=O)OC)cc2sccc21)c1cccc(C)c1	-3.0%	-16.4%[46.1 µM]	nt	-16.0%	nt	nt
Cc1ccc(-n2c(=O)c3oc4ccccc4c3n(CC(=O)Nc3ccccc3)c2=O)cc1C	-1.4%	nt	?	7.0%	nt	nt
COc1ccc(S(=O)(=O)CCC(=O)NCCc2ccc(C)cc2)cc1	31.6µM*	-1.3%	-2.3%	7.4%	4.7%	10.5%
O=C(Nc1nnc(CC2=CCCCC2)s1)c1cccs1	-7.0%	18.9%[46.1 µM]	26.7%	67.6%	-11.6%	-7.8%
CCN1C(=O)[C@H]2[C@@H](c3ccc(-c4ccc(F)cc4)c(OC)c3)N[C@@](C)(C(=O)OC)[C@H]2C1=O	15.8µM*	nt	nt	0.0%	-25.1%	-5.8%
Oc1ccc(/C=N/N2CCCCC2)cc1O	2.82µM*	20.0%[46.1 µM]	?	23.1%	-8.4%	14.4%
O=C(CN1CCN(c2ccccn2)CC1)Nc1ccccc1C(=O)Nc1ccccc1	-8.7%	0.2%[46.1 µM]	?	-26.7%	-9.3%	?
CCC(=O)C1=C(c2ccc(Cl)cc2)N(C(=O)CC)n2c(C)nnc2S1	-9.6%	nt	0.3%[46.1 µM]	0.0%	nt	nt
CC(C)=CCc1c(O)cc2c(=O)c3ccc(O)cc3oc2c1O	nt	nt	nt	21.2%	-22.9%	?
Cc1onc(-c2c(F)cccc2Cl)c1C(=O)OCC(=O)Nc1cccc(S(=O)(=O)N(C)C)c1	nt	15.8µM*	?	?	-12.7%	?
CCOc1ccccc1C(=O)Nc1nncs1	26.7%	-0.1%	0.9%	nt	-9.9%	?
CCOc1ccc(NC(=O)c2c(C)nn(Cc3ccccc3)c2Cl)cc1	8.7%	?	3.3%	-3.8%	-0.7%	5.2%
COc1cc(=O)n2c(c1C(=O)N(C)Cc1cscn1)CCN(C(=O)c1ccc(C)c(C)c1)CC2	nt	nt	nt	23.6%	nt	nt
CCc1ccc(OCC(=O)N(Cc2ccco2)Cc2ccco2)cc1	-2.3%	-7.6%[46.1 µM]	11.4%[46.1 µM]	-12.3%	nt	nt
CCOC(=O)NC(=O)CSc1nnc(C2CC2)n1Cc1ccco1	-29.5%	-2.0%[46.1 µM]	-1.9%[46.1 µM]	4.1%	11.9%	20.4%
SMILES	Sm TGR inh	MARV entry inh	Lassa entry inh	FMDV inh	RE007 growth inh	HCV inhibitor
CC(C)c1nnc(NC(=O)CC(=O)Nc2ccccc2C(=O)O)s1	7.3%	?	6.31µM*	-34.4%	2.1%	15.3%
CC1(C)CC(CCC(=O)Nc2ccc(S(N)(=O)=O)cc2)C(=O)O1 (configuration not stated)	4.1%	9.7%	2.0%	-25.4%	8.3%	14.6%
COc1ccc(Br)cc1C(=O)Nc1cccc2ncccc12	-5.4%	?	17.4%	-0.7%	-20.0%	10µM*
COc1ccc(OC)c(NC(=O)Cn2cc(C(=O)c3ccc(Cl)cc3)c(=O)c3cc(OC)ccc32)c1	-13.9%	-22.4%[46.1 µM]	-5.1%[46.1 µM]	-8.0%	nt	nt
Cc1ccc(NC(=O)CC2SC3=NCCN3C2=O)cc1 (configuration not stated)	7.94µM*	9.6%	10.9%	17.6%	5.01µM*	17.2%
O=C(Nn1c(O)c(C=C2N=c3ccccc3=N2)sc1=S)c1ccccc1Cl	-13.5%	-5.0%	?	-10.3%	-7.6%	-1.3%
COC(=O)c1c(C)oc(C)c1S(=O)(=O)N1CCCCC1	39.8µM*	10.4%	3.8%	3.3%	-3.1%	3.3%
CCCNC(=O)c1ccc(N2CCC3(CC2)CC(c2ccccc2)=NO3)c([N+](=O)[O-])c1	-1.4%	nt	nt	?	38.9%	?
COc1ccc(NC(=O)N2CCc3c(sc4c3CCCC4)C2c2ccccc2OC)cc1 (configuration not stated)	5.4%	nt	-2.0%[46.1 µM]	-6.4%	nt	nt
Cc1oc(-c2ccccc2F)nc1CS(=O)CC(=O)N1CCC2(CC1)OCCO2 (configuration not stated)	28.2µM*	-6.5%	-10.8%	5.9%	11.0%[3.69 µM]	10.1%
CN(C)Cc1c(O)ccc2ccccc12	1.12µM*	nt	nt	9.2%	13.4%	-0.6%
COc1ccc(C(C)=O)cc1COC(=O)CCNS(=O)(=O)c1ccc(C)cc1	5.62µM*	-12.2%[46.1 µM]	14.8%	-1.3%	0.4%	?
CCN(CC)S(=O)(=O)c1cc(NC(=O)CCc2c(C)noc2C)ccc1C	nt	?	-15.0%[46.1 µM]	-16.3%	-3.0%	?
CCCCNC(=O)CSc1nc2ccccc2nc1Cc1ccc(Cl)cc1	-1.1%	nt	17.1%[46.1 µM]	-22.4%	nt	nt
CC(C)(C)OC(=O)N(CCc1ccccc1)Cc1ccc(OCc2cccc(NC(=O)C3CCC3)c2)cc1	nt	nt	nt	?	-6.3%	?
Nc1[nH]c(C(=O)c2ccccc2)c(-c2ccccc2C(F)(F)F)c1C(=O)c1cccs1	nt	nt	nt	-14.3%	11.6%	nt
CCOC(=O)C(CC)(CC)C(=O)/C=C/c1cccc(Br)c1	nt	?	?	22.4µM*	-7.2%	?
CC(=O)Nc1ccc(S(=O)(=O)N2CCN=C2SCc2ccc([N+](=O)[O-])cc2)cc1	-9.8%	12.6µM*	?	22.4µM*	27.9%	10µM*
CCOC(CNCc1cc(C)c2[nH]c3ccccc3c2c1C)OCC	nt	?	?	?	2.0%	1.78µM*
